Reference: PubChem BioAssay (NCI)
Where “and” joins values, the source holds several entries; their conditions need not be identical. Equal entries are not always repeated. About 79,000 compounds went through this panel and 15% of them were active in at least one assay; those are over-represented in the sample as a whole. Calls of active or inactive are those of the source. Cut-off read from the data, not from the text of the source: active = growth inhibition above about 70%; inactive = the rest.

How the values were obtained:
[1] = NCI Yeast Anticancer Drug Screen. Data for the rad50 strain (AID 155);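 note: 0% = growth of vehicle-only cultures of the same strain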; settings: S. cerevisiae rad50 strain growth inhibition; at 50.0 µM; active compounds read high
Procedure, shortened: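 Vehicle-treated cultures provide the reference for the growth inhibition reported for compound-exposed, repair-deficient yeast.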

[2] = NCI Yeast Anticancer Drug Screen. Data for the mec2-1 strain (AID 157); settings: S. cerevisiae mec2-1 strain, active compounds read high
Procedure, shortened: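 Readout is yeast growth inhibition, normalised to vehicle-treated controls, in the mec2-1 strain exposed to compound.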

[3] = NCI Yeast Anticancer Drug Screen. Data for the cln2 rad14 strain (AID 165);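 note: 0% = growth equal to vehicle treated cultures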; settings: S. cerevisiae cln2 rad14 strain, active compounds read high
Procedure, shortened: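 Relative to vehicle controls, growth inhibition of compound-treated cln2 rad14 yeast was recorded.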

[4] = NCI Yeast Anticancer Drug Screen. Data for the bub3 strain (AID 167); settings: S. cerevisiae bub3 mutant strain, active compounds read high
Procedure, shortened: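 Mutant yeast screening strain plus compound; vehicle-treated cultures serve as the 0% inhibition reference.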

[5] = NCI Yeast Anticancer Drug Screen. Data for the mlh1 rad18 strain (AID 175); settings: S. cerevisiae mlh1 rad18 strain growth inhibition, active compounds read high
Procedure, shortened: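 Test agents were incubated with a yeast strain of defined genotype (DNA damage repair defect). Inhibition of growth was derived by comparison with vehicle-exposed cultures.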

[6] = NCI Yeast Anticancer Drug Screen. Data for the sgs1 mgt1 strain (AID 161);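 note: 0% = growth of cultures given vehicle only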; settings: S. cerevisiae sgs1 mgt1 strain, active compounds read high
Procedure, shortened: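 Percent growth inhibition was derived by comparing compound-exposed mutant yeast with vehicle-exposed cultures. The strain carries alterations in DNA damage repair.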

[7] = at 5.0 µM (retest, dose inferred, filed as 0.5)
[8] = at 50.0 µM (retest, dose inferred, filed as 5.0)

Measured: growth inhibition

Nc1cc2ccc(S(=O)(=O)O)cc2cc1S(=O)(=O)O
inactive: [1] 44.5% and 10.7% | [2]; at 50.0 µM 14.8% and 10.9% | [3]; at 50.0 µM -12.3% and -14.9% | [4]; at 50.0 µM 8.8% and 11.2% | [5]; at 50.0 µM 29.5% and 35.3%

CN(C)C=C(S(C)(=O)=O)S(C)(=O)=O
inactive: [1] 10.2% and -24.7% | [6]; at 50.0 µM 20.1% and -9.85% | [3]; at 50.0 µM -17.5% and 4.25% | [4]; at 50.0 µM 5.8% and 14.9% | [5]; at 50.0 µM 9.1% and -14.8%

O=S(=O)(O)NC1CCCCC1
inactive: [1] 29.4% and 4.8% | [2]; at 50.0 µM 16.2% and -1.15% | [6]; at 50.0 µM -7.7% and -4.9% | [4]; at 50.0 µM 11.4% and 10.1% | [5]; at 50.0 µM 11.8% and -9.45%

O=C(NNC(=S)NC1OC(CO)C(O)C(O)C1O)c1cccc(C(=O)NNC(=S)NC2OC(CO)C(O)C(O)C2O)n1 (stereo unspecified)
inactive: [1] 1.45% | [6]; at 50.0 µM 31.4% and 25.2% | [3]; at 50.0 µM 21.4% and 7.8% | [4]; at 50.0 µM 17.1% and 8.4% | [5]; at 50.0 µM 27.4% and 14.9%

CC(=O)O[C@H]1C(=O)[C@@]2(C)C(C(OC(=O)c3ccccc3)[C@]3(O)CC(OC(=O)[C@H](OC(=O)CCC(=O)O)C(NC(=O)c4ccccc4)c4ccccc4)C(C)=C1C3(C)C)C1(OC(C)=O)COC1C[C@@H]2O (stereo partly specified)
inactive: [2]; at 50.0 µM 10.1% and 18.2% | [6]; at 50.0 µM -19.2% and -19.7% | [3]; at 50.0 µM -15.8% and -13.2% | [4]; at 50.0 µM -6.95% and -15.3%

CCC(C(=O)O)c1ccccc1 (stereo unspecified)
inactive: [1] 10.7% and 12.6% | [2]; at 50.0 µM 5.4% and 3.95% | [6]; at 50.0 µM 9.4% and 1.25% | [4]; at 50.0 µM -19.6% and -1.9% | [5]; at 50.0 µM 22.4% and 2.4%

CC1=CC(=NC(=O)CBr)C=C/C1=N\S(=O)(=O)c1ccccc1
inactive: [2]; [7] 44% | [2]; at 50.0 µM 33.2% | [6]; [7] 46% | [6]; at 50.0 µM 55% | [3]; [7] 42% | [3]; at 50.0 µM 28.3% | [4]; [7] 46% | [5]; [7] 55% | [5]; at 50.0 µM 56.1%
active: [2]; [8] 100% | [6]; [8] 100% | [3]; [8] 81% | [4]; [8] 97% | [4]; at 50.0 µM 84.5% | [5]; [8] 99%

Cc1ccc(S(=O)(=O)NC(CCC(=O)O)C(=O)O)cc1 (stereo unspecified)
inactive: [1] -11.2% and -4.6% | [2]; at 50.0 µM -22.7% and 7.2% | [6]; at 50.0 µM 0.15% and 0.2% | [4]; at 50.0 µM 21.1% and 6.9% | [5]; at 50.0 µM -12.4% and 9.75%

Cc1ccc(S(=O)(=O)NN)cc1
inactive: [1] -8.7% and 9.3% | [2]; at 50.0 µM 2.3% and -9.9% | [3]; at 50.0 µM 2.5% and 6.7% | [4]; at 50.0 µM -30.2% and 16.4% | [5]; at 50.0 µM -20% and 5.9%

CC1(C)N=c2cc3c(cc2N1c1ccc(Cl)cc1)=Nc1ccccc1N3c1ccc(Cl)cc1
active: [2]; at 50.0 µM 94.2% | [6]; at 50.0 µM 97.1% | [4]; at 50.0 µM 94% | [5]; at 50.0 µM 96.3%
inactive: [2]; [7] 7% | [2]; [8] -4% | [6]; [7] 16% | [6]; [8] 1% | [4]; [7] 7% | [4]; [8] 1% | [5]; [7] 35% | [5]; [8] -5%
